Source: PubChem BioAssay (EPA / NIEHS)
Active and inactive are the calls of the source. The calls were made as follows: active = hit-call score of the fitted dose curve at least 0.9, where 1 is the maximum; inactive = score below 0.9.

What was measured:
Conditions in all cases: mRNA level, 48 h; actives raise or lower the signal
[1] = read-out: growth arrest and DNA damage 45 (GADD45B), GADD45B (gene 4616); experiment: LTEA_HepaRG_GADD45B: Life Technologies and Expression Analysis (LTEA) Assay for growth arrest and DNA damage 45 (GADD45B) using HepaRG (AID 2283461)
Method in brief: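 Transcript level quantified by Fluidigm TaqMan qRT-PCR with three housekeeping genes for normalization, analyzed for up- or down-regulation against 0.5% DMSO. HepaRG cultures dosed 48 h at eight half-log concentrations up to 100 uM, duplicates.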

[2] = read-out: ABC Transporter (ABCC3), ABCC3 (gene 8714); experiment: LTEA_HepaRG_ABCC3: Life Technologies and Expression Analysis (LTEA) Assay for ABC Transporter (ABCC3) using HepaRG (AID 2283462)
Method in brief: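 Transcript level by TaqMan qRT-PCR, normalised to three housekeeping genes, fitted in both directions relative to vehicle. Chemicals tested in duplicate at eight half-log concentrations up to 100 uM for 48 h on HepaRG cells (0.5% DMSO).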

[3] = read-out: ABC Transporter (ABCC2), ABCC2 (gene 1244); experiment: LTEA_HepaRG_ABCC2: Life Technologies and Expression Analysis (LTEA) Assay for ABC Transporter (ABCC2) using HepaRG (AID 2283464)
Method in brief: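 Endpoint is ABCC2 transcript level from qRT-PCR, normalized to three housekeeping genes and fitted bidirectionally relative to DMSO. Human HepaRG cells received test chemical for 48 h at up to 100 uM (8 points, half-log steps, 0.5% DMSO), duplicate wells.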

[4] = read-out: Broad substrate specificity ATP-binding cassette transporter ABCG2 (Homo sapiens) (UniProt Q9UNQ0); experiment: LTEA_HepaRG_ABCG2: Life Technologies and Expression Analysis (LTEA) Assay for ABC Transporter (ABCG2) using HepaRG (AID 2283465)
Method in brief: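 Differentiated HepaRG cells were exposed for 48 h in serum-free induction medium to 8 half-log concentrations, top 100 uM, in 0.5% DMSO. ABCG2 mRNA was measured by qRT-PCR, normalized to ACTB, GAPDH and POLR2A, with bidirectional fitting versus DMSO.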

[5] = read-out: ATP-citrate lyase (ACLY), ACLY (gene 47); experiment: LTEA_HepaRG_ACLY: Life Technologies and Expression Analysis (LTEA) Assay for ATP-citrate lyase (ACLY) using HepaRG (AID 2283466)
Method in brief: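 Differentiated HepaRG cells exposed 48 h in serum-free induction medium to eight half-log concentrations up to 100 uM in 0.5% DMSO, duplicates. Transcript measured by Fluidigm TaqMan qRT-PCR, normalized to ACTB, GAPDH, POLR2A; bidirectional fit versus DMSO.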

[6] = read-out: Peroxisomal acyl-coenzyme A oxidase 1 (ACOX1) gene, ACOX1 (gene 51); experiment: LTEA_HepaRG_ACOX1: Life Technologies and Expression Analysis (LTEA) Assay for Peroxisomal acyl-coenzyme A oxidase 1 (ACOX1) gene using HepaRG (AID 2283467)
Method in brief: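 HepaRG cells, plated 48 h then switched to serum-free induction medium, were exposed in duplicate for 48 h to 8-point half-log concentrations up to 100 uM in 0.5% DMSO. ACOX1 mRNA was measured by qRT-PCR, normalized to ACTB/GAPDH/POLR2A, and fitted bidirectionally versus DMSO.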

[7] = read-out: Alkaline Phosphatase, Placental (ALPP) gene, ALPP (gene 250); experiment: LTEA_HepaRG_ALPP: Life Technologies and Expression Analysis (LTEA) Assay for Alkaline Phosphatase, Placental (ALPP) gene using HepaRG (AID 2283468)
Method in brief: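 ALPP transcript level, measured by qRT-PCR and normalized to three housekeeping genes (ACTB, GAPDH, POLR2A), after 48 h dosing of differentiated HepaRG in serum-free induction medium. Top concentration 100 uM with half-log dilutions (8 points, 0.5% DMSO, duplicates); bidirectional fitting relative to DMSO.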

[8] = read-out: Bcl-2 (BAD) gene, BAD (gene 572); experiment: LTEA_HepaRG_BAD: Life Technologies and Expression Analysis (LTEA) Assay for Bcl-2 (BAD) gene using HepaRG (AID 2283469)
Method in brief: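 Differentiated HepaRG cells were exposed in duplicate in 0.5% DMSO for 48 h to eight-point half-log concentrations up to 100 uM. BAD mRNA was measured by Fluidigm TaqMan qRT-PCR, normalized to ACTB, GAPDH and POLR2A, and fitted bidirectionally against DMSO.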

[9] = read-out: Bcl-2 (BAX) gene, BAX (gene 581); experiment: LTEA_HepaRG_BAX: Life Technologies and Expression Analysis (LTEA) Assay for Bcl-2 (BAX) gene using HepaRG (AID 2283470)
Method in brief: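 Differentiated HepaRG cells exposed 48 h in serum-free induction medium, eight half-log concentrations from 100 uM, in duplicate, 0.5% DMSO vehicle. BAX mRNA by TaqMan qRT-PCR, normalised to ACTB, GAPDH and POLR2A.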

[10] = read-out: adenosine kinase (ADK) gene, ADK (gene 132); experiment: LTEA_HepaRG_ADK: Life Technologies and Expression Analysis (LTEA) Assay for adenosine kinase (ADK) gene using HepaRG (AID 2283471)
Method in brief: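 Differentiated HepaRG cells dosed 48 h in serum-free induction medium, 0.5% DMSO vehicle, eight half-log concentrations from 100 uM, in duplicate. ADK mRNA by TaqMan qRT-PCR normalised to ACTB, GAPDH, POLR2A; bidirectional fit versus DMSO.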

[11] = read-out: BCL2L11 (gene 10018); experiment: LTEA_HepaRG_BCL2L11: Life Technologies and Expression Analysis (LTEA) Assay for Bcl-2 (BCL2L11) gene using HepaRG (AID 2283473)
Method in brief: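 BCL2L11 transcript levels are measured by Fluidigm qRT-PCR, normalized to three housekeeping genes. HepaRG cultures were plated 48 h, then treated 48 h with test chemical (top 100 uM, half-log, 0.5% DMSO vehicle); curves were fitted bidirectionally against DMSO.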

[12] = read-out: Apolipoprotein A-V (APOA5) gene, APOA5 (gene 116519); experiment: LTEA_HepaRG_APOA5: Life Technologies and Expression Analysis (LTEA) Assay for Apolipoprotein A-V (APOA5) gene using HepaRG (AID 2283474)
Method in brief: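 APOA5 transcript levels were quantified by qRT-PCR, normalized to three housekeeping genes, after 48 h chemical treatment of HepaRG cells (8 points, 100 uM maximum, half-log steps, 0.5% DMSO). Curves fitted in both directions against vehicle.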

[13] = read-out: Apoptosis regulator Bcl-2 (Homo sapiens) (UniProt P10415); experiment: LTEA_HepaRG_BCL2: Life Technologies and Expression Analysis (LTEA) Assay for Bcl-2 gene using HepaRG (AID 2283475)
Method in brief: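 Differentiated human HepaRG cells in serum-free induction medium exposed 48 h, in duplicate, to 8-point half-log series from 100 uM in 0.5% DMSO. BCL2 mRNA by qRT-PCR (TaqMan/Fluidigm), normalized to ACTB, GAPDH, POLR2A; bidirectional fit against DMSO.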

[14] = read-out: Bcl-2 (BID) gene, BID (gene 637); experiment: LTEA_HepaRG_BID: Life Technologies and Expression Analysis (LTEA) Assay for Bcl-2 (BID) gene using HepaRG (AID 2283476)
Method in brief: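 Gene expression by qRT-PCR in HepaRG cells after 48 h exposure, duplicate wells, eight half-log concentrations topping at 100 uM in 0.5% DMSO. Normalized to ACTB, GAPDH, POLR2A; bidirectional fitting relative to DMSO.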

[15] = read-out: Caspase-3 (Homo sapiens) (UniProt P42574); experiment: LTEA_HepaRG_CASP3: Life Technologies and Expression Analysis (LTEA) Assay for cysteine-aspartic acid protease (CASP3) using HepaRG (AID 2283477)
Method in brief: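 Expression of CASP3 was quantified by TaqMan qRT-PCR against three housekeeping genes (ACTB, GAPDH, POLR2A), bidirectionally versus 0.5% DMSO. HepaRG cultures received compounds in duplicate, top 100 uM with half-log steps, for 48 h in serum-free induction medium.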

[16] = read-out: Cytochrome P450 (CYP24A1), CYP24A1 (gene 1591); experiment: LTEA_HepaRG_CYP24A1: Life Technologies and Expression Analysis (LTEA) Assay for Cytochrome P450 (CYP24A1) using HepaRG (AID 2283478)
Method in brief: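 mRNA of CYP24A1 quantified by TaqMan qRT-PCR (ACTB/GAPDH/POLR2A normalization) after 48 h chemical exposure of HepaRG cells, top concentration 100 uM, half-log steps, 0.5% DMSO vehicle, duplicates. Curves fitted bidirectionally against DMSO baseline.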

[17] = read-out: Cytochrome P450 (CYP1A2), CYP1A2 (gene 1544); experiment: LTEA_HepaRG_CYP1A2: Life Technologies and Expression Analysis (LTEA) Assay for Cytochrome P450 (CYP1A2) using HepaRG (AID 2283479)
Method in brief: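 CYP1A2 transcript measured by TaqMan qRT-PCR against three housekeeping genes after 48-hour chemical exposure of HepaRG cells. Eight-point half-log series topping at 100 uM in 0.5% DMSO, duplicates; gain or loss fitted relative to vehicle.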

[18] = read-out: Alpha-fetoprotein (AFP) gene, AFP (gene 174); experiment: LTEA_HepaRG_AFP: Life Technologies and Expression Analysis (LTEA) Assay for Alpha-fetoprotein (AFP) gene using HepaRG (AID 2283472)
Method in brief: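 Differentiated human HepaRG cells exposed 48 h in serum-free induction medium, 8-point half-log series from 100 uM in 0.5% DMSO, duplicate. AFP mRNA by qRT-PCR, normalized to ACTB, GAPDH, POLR2A; bidirectional fit vs DMSO.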

[19] = read-out: cysteine-aspartic acid protease (CASP8), CASP8 (gene 841); experiment: LTEA_HepaRG_CASP8: Life Technologies and Expression Analysis (LTEA) Assay for cysteine-aspartic acid protease (CASP8) using HepaRG (AID 2283480)
Method in brief: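 Differentiated HepaRG cells in serum-free induction medium, 48 h exposure, eight-point half-log series from 100 uM in 0.5% DMSO, duplicates. CASP8 mRNA by qRT-PCR, normalized to ACTB, GAPDH, POLR2A; bidirectional fit versus DMSO.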

Measured: AC50

Chain of Caspase-3 (Homo sapiens) (P42574 whole entry, looked up): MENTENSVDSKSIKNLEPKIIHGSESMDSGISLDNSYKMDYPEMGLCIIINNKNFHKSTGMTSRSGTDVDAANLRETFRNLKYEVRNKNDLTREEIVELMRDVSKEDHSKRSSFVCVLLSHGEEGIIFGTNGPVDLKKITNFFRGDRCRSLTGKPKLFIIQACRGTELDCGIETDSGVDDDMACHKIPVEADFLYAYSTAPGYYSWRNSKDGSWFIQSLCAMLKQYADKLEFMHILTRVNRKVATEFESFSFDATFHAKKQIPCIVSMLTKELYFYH
Chain of Broad substrate specificity ATP-binding cassette transporter ABCG2 (Homo sapiens) (Q9UNQ0 whole entry, looked up): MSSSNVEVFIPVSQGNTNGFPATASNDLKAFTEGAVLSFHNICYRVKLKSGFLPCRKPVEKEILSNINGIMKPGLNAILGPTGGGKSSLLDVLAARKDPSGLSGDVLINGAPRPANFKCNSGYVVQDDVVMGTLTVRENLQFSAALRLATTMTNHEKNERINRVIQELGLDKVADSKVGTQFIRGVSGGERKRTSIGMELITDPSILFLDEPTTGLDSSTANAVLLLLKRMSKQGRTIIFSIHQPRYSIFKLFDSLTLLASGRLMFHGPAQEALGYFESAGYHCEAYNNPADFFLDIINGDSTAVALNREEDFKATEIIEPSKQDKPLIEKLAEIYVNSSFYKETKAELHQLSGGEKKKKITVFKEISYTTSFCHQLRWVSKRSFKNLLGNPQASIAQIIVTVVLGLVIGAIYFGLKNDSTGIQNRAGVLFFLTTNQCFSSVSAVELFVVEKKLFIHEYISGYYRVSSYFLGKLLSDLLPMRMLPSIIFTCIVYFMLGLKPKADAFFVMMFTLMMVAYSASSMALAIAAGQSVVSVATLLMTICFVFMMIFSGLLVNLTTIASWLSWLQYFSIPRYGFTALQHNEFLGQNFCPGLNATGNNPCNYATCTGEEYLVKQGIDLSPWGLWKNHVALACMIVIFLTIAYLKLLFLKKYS
Chain of Apoptosis regulator Bcl-2 (Homo sapiens) (P10415 whole entry, looked up): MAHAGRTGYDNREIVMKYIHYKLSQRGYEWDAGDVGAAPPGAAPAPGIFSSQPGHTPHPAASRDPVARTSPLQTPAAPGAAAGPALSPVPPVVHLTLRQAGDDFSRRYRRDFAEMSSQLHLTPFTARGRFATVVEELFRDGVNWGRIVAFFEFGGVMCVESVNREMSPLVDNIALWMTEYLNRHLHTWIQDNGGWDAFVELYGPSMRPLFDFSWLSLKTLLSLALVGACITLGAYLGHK

Cc1[nH]cnc1C[C@H]1CCc2c(C)c3ccccc3n2C1=O
active: [1] 25.2 µM | [2] 10.6 µM | [3] 31.3 µM | [5] 75.6 µM | [6] 54.4 µM | [9] 28 µM | [11] 26.6 µM | [12] 19.6 µM | [13] 24.1 µM | [17] 5.56 µM
inactive: [4] | [7] | [8] | [10] | [14] | [15] | [16]

COCCOCCOCCOC
inactive: all assays above

CCCCCCc1ccc(O)cc1O
inactive: all assays above

CC(=O)OC[C@H]1O[C@@](COC(C)=O)(O[C@H]2O[C@H](COC(C)=O)[C@@H](OC(C)=O)[C@H](OC(C)=O)[C@H]2OC(C)=O)[C@@H](OC(C)=O)[C@@H]1OC(C)=O
inactive: all assays above
